# The full data set covers some 7,900 targets. This sample favours those with a hit. About 0.6% of all pairs of compound and target were hits. A number with no mark means an inactive call.
# Columns and labels:
# Assay in all cases: log2 fold change, soluble protein after heating vs DMSO (PISA); higher = thermal stabilisation; K562 cells, 10 uM, 30 min; active = over 0.2 and 3.5 SD of the protein, either way, in both replicates (recomputed)
# [1] = compound: CC[C@@H]1C(=O)N(C)c2cnc(Nc3ccc(C(=O)NC4CCN(C)CC4)cc3OC)nc2N1C1CCCC1
# Outline: (§1)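 Soluble protein was quantified by TMTpro 16plex LC-MS/MS after channel sums were equalised. It was obtained as the supernatant after 21,000xg for 90 min from pooled aliquots of K562 cells (2×10^6 cells/mL, 10 μM compound, 30 min) heated for 3 min across 48°C-58°C and extracted in PBS with 0.5% NP-40 at 4°C. Thermal stability values are relative to control samples and come from duplicates. They are given as log2 fold changes.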
# volasertib = compound: CC[C@@H]1C(=O)N(C)c2cnc(Nc3ccc(C(=O)N[C@H]4CC[C@H](N5CCN(CC6CC6)CC5)CC4)cc3OC)nc2N1C(C)C [volasertib]
# Outline: as §1
# [2] = compound: CC[C@H](C)N1C=C(C2=C(C=C(C=C21)C3=CN=C(C=C3)N4CCNCC4)C(=O)NCC5=C(C=C(NC5=O)C)C)C
# Outline: as §1
# epoxomicin = compound: CC[C@H](C)[C@@H](C(=O)N[C@@H]([C@@H](C)O)C(=O)N[C@@H](CC(C)C)C(=O)[C@]1(CO1)C)NC(=O)[C@H]([C@@H](C)CC)N(C)C(=O)C [epoxomicin]
# Outline: as §1
# [3] = compound: CCn1c(C(=O)N(C2CC2)C2CC2)cc2c3c(ncn3C)c(Nc3cc(C)n(C)n3)nc21
# Outline: as §1
# [4] = compound: CCn1cc(-c2ccnc3[nH]c(-c4cccc(CN(C)C)c4)cc23)c(-c2ccc(NC(=O)N(C)C)cc2)n1
# Outline: as §1
# [5] = compound: CN(C)CC(=O)Nc1ccc2[nH]c(=O)c3ccccc3c2c1
# Outline: as §1
# rosiglitazone = compound: CN(CCOC1=CC=C(C=C1)C[C@H]2C(=O)NC(=O)S2)C3=CC=CC=N3 (racemic) [rosiglitazone]
# Outline: as §1
# [6] = compound: CN1C2=C(C3=C1C(=O)N(N=C3)CC4=CC(=CC=C4)N)SC(=C2)S(=O)C
# Outline: as §1
# [7] = compound: CN1CCC(CNc2ccc3ncc(-c4cccc(OC(F)(F)F)c4)n3n2)CC1
# Outline: as §1
# saracatinib = compound: CN1CCN(CCOc2cc(OC3CCOCC3)c3c(Nc4c(Cl)ccc5c4OCO5)ncnc3c2)CC1 [saracatinib]
# Outline: as §1
# sotrastaurin = compound: CN1CCN(c2nc(C3=C(c4c[nH]c5ccccc45)C(=O)NC3=O)c3ccccc3n2)CC1 [sotrastaurin]
# Outline: as §1
# alvocidib = compound: CN1CC[C@H](c2c(O)cc(O)c3c(=O)cc(-c4ccccc4Cl)oc23)[C@H](O)C1 [alvocidib]
# Outline: as §1
# Tubastatin A = compound: CN1CCc2c(c3ccccc3n2Cc2ccc(C(=O)NO)cc2)C1 [Tubastatin A]
# Outline: as §1
# [8] = compound: CNC(=O)C1=CC=CC=C1NC2=NC(=NC=C2Cl)NC3=C(C=C(C=C3)N4CCOCC4)OC
# Outline: as §1
# defactinib = compound: CNC(=O)c1ccc(Nc2ncc(C(F)(F)F)c(NCc3nccnc3N(C)S(C)(=O)=O)n2)cc1 [defactinib]
# Outline: as §1
# rucaparib = compound: CNCc1ccc(-c2[nH]c3cc(F)cc4c3c2CCNC4=O)cc1 [rucaparib]
# Outline: as §1
# [9] = compound: CNc1nc(-c2ccc3c(N)n[nH]c3c2)cc(N2C[C@@H](C(=O)NC3CCCCC3)CC[C@H]2C)n1
# Outline: as §1
# encorafenib = compound: COC(=O)N[C@@H](C)CNc1nccc(-c2cn(C(C)C)nc2-c2cc(Cl)cc(NS(C)(=O)=O)c2F)n1 [encorafenib]
# Outline: as §1
# [10] = compound: COC(=O)[C@H](CCSC)NC(=O)C1=C(C=C(C=C1)NC[C@H](CS)N)C2=CC=CC=C2
# Outline: as §1
# UniProt Q7Z3C6, sequence (Q7Z3C6 whole entry, looked up): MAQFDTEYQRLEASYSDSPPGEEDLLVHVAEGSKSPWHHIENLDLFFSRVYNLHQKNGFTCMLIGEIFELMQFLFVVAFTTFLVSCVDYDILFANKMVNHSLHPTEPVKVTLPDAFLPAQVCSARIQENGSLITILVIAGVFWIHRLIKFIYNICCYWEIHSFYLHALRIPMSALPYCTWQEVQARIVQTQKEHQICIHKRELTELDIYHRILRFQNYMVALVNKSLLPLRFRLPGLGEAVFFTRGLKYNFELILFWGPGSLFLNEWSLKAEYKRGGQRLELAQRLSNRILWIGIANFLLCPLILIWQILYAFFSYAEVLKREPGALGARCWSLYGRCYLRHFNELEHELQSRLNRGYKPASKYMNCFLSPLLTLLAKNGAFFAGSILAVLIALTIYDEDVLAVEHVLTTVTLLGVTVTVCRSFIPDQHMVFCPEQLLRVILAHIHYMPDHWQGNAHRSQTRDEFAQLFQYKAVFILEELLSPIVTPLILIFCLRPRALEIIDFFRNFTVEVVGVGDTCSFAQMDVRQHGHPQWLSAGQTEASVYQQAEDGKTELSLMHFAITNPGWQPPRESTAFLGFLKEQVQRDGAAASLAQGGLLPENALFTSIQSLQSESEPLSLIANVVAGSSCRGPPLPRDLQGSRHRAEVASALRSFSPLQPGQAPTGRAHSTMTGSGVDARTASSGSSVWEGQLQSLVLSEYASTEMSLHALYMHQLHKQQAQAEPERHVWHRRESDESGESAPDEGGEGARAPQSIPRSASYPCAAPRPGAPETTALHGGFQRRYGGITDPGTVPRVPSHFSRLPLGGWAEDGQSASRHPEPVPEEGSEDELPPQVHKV
# UniProt O75882, sequence (O75882 whole entry, looked up): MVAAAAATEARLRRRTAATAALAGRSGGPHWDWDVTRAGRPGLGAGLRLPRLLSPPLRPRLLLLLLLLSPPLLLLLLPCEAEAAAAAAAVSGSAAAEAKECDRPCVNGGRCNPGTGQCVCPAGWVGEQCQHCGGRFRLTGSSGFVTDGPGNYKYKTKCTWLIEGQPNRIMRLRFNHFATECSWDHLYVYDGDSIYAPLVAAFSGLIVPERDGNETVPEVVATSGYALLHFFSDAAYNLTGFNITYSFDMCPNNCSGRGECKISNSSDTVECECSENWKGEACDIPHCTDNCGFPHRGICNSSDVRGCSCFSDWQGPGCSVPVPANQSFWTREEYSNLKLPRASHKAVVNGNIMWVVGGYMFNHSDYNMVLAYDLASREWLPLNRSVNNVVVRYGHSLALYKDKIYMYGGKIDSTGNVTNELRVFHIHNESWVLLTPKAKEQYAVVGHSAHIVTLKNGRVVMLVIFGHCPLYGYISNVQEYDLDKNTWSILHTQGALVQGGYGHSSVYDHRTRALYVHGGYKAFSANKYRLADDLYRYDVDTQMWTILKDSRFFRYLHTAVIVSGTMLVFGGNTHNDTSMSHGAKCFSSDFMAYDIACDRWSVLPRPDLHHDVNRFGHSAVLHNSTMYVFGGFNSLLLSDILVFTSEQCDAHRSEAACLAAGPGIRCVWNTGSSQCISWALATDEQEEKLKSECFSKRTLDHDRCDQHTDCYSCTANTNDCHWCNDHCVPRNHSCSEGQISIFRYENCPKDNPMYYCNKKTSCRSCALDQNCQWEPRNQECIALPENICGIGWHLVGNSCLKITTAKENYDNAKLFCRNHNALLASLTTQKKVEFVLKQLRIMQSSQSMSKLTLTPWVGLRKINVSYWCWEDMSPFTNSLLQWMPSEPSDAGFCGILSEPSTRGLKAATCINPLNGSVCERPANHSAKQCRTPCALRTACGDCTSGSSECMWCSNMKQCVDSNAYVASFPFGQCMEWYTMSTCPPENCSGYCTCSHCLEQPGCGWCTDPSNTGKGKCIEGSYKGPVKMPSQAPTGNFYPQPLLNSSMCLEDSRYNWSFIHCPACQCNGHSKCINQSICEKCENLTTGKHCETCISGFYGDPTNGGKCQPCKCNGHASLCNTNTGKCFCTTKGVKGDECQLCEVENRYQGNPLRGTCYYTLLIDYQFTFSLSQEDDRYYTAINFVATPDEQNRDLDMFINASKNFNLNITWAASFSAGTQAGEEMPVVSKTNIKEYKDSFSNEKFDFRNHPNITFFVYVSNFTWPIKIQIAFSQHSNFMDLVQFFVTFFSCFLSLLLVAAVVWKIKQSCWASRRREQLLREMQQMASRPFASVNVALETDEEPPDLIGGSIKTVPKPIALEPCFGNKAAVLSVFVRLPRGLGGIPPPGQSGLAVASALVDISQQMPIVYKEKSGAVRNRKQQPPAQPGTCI
# UniProt P55196, sequence (P55196 whole entry, looked up): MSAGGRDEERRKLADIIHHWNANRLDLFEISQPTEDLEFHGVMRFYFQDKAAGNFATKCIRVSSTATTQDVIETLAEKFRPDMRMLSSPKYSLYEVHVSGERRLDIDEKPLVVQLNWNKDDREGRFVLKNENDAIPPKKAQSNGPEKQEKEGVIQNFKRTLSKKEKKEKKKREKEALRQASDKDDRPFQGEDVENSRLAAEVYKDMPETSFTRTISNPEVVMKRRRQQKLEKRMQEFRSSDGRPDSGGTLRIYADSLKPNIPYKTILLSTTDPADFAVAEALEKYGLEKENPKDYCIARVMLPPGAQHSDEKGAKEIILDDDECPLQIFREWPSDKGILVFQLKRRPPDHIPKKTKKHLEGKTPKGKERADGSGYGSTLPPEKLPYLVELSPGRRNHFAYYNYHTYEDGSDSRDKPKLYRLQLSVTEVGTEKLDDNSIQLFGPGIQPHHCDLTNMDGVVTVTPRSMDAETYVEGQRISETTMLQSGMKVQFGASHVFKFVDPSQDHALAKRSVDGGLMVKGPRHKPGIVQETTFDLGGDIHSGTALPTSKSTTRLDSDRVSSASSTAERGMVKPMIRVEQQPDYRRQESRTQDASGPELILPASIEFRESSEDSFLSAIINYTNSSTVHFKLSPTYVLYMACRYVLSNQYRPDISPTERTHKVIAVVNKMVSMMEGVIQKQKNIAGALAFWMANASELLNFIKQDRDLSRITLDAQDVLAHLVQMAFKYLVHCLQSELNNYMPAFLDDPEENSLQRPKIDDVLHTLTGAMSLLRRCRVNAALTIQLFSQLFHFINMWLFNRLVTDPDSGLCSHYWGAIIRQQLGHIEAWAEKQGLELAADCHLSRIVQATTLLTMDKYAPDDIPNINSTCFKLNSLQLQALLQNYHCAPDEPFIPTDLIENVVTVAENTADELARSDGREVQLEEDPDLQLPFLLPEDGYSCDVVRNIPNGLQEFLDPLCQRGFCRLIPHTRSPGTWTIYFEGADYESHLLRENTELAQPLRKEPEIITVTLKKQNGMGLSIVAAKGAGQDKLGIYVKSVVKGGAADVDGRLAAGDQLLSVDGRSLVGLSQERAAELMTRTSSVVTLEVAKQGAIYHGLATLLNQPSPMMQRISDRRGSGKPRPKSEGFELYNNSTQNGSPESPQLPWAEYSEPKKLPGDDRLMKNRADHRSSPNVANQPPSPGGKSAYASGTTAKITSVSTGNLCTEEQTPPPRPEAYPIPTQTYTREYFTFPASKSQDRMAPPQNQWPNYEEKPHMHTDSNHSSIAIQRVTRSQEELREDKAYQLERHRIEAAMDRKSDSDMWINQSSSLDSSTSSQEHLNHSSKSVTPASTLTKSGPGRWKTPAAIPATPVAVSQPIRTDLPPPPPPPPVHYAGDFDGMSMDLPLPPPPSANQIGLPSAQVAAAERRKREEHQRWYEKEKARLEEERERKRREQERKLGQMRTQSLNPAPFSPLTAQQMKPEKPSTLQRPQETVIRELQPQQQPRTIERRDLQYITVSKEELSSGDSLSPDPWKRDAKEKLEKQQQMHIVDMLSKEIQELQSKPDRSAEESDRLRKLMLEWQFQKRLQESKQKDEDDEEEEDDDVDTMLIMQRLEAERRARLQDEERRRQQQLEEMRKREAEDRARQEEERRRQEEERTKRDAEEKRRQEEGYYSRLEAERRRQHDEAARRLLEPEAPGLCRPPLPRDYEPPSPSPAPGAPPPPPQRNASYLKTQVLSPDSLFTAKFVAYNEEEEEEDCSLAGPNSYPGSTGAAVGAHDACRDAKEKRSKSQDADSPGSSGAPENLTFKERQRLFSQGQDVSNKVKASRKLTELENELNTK
# UniProt Q8IUR7, sequence (Q8IUR7 whole entry, looked up): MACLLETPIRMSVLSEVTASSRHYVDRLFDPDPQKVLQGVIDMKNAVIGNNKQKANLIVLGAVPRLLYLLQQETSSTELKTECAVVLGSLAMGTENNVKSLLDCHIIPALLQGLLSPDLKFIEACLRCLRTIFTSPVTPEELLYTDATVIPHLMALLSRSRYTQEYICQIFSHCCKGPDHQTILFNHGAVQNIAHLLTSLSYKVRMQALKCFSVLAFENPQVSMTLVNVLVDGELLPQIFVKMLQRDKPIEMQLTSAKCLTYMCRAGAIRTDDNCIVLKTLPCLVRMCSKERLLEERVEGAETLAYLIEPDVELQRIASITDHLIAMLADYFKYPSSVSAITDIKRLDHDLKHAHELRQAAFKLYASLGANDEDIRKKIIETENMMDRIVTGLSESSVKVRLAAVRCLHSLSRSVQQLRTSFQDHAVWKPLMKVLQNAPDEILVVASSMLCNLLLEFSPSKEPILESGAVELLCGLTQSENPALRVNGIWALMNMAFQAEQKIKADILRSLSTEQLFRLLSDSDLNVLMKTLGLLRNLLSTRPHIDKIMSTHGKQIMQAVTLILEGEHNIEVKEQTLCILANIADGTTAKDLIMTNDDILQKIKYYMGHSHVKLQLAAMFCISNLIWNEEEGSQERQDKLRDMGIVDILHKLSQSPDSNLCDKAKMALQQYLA
# UniProt Q9NWB6, sequence (Q9NWB6 whole entry, looked up): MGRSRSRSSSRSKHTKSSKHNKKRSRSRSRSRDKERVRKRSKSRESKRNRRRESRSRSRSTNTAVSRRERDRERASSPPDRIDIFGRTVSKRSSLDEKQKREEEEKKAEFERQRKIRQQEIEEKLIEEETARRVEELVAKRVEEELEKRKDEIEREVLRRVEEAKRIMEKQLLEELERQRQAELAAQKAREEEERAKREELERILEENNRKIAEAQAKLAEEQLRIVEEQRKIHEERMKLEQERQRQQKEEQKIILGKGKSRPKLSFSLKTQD
Target,log2 fold change [1],log2 fold change (volasertib),log2 fold change [2],log2 fold change (epoxomicin),log2 fold change [3],log2 fold change [4],log2 fold change [5],log2 fold change (rosiglitazone),log2 fold change [6],log2 fold change [7],log2 fold change (saracatinib),log2 fold change (sotrastaurin),log2 fold change (alvocidib),log2 fold change (Tubastatin A),log2 fold change [8],log2 fold change (defactinib),log2 fold change (rucaparib),log2 fold change [9],log2 fold change (encorafenib),log2 fold change [10]
ARHGAP1 (UniProt Q07960),0.014,-0.027,0.021,0.013,-0.006,-0.082,-0.007,0.03,-0.014,0.19,-0.015,-0.03,-0.057,0.044,-0.032,-0.046,0.005,-0.019,0.001,-0.014
AKR1C3 (UniProt P42330),0.011,0.009,-0.01,0,0.131,-0.247,0.067,-0.06,-0.127,0.214,0.05,0.093,-0.054,0.044,0.188,0.222,0.061,0.424,-0.081,0.007
AFDN isoform 5 (UniProt P55196),-0.072,-0.254 (active),0.05,0.047,-0.047,-0.099,0.008,0.044,-0.003,-0.353 (active),-0.034,-0.032,-0.095,0.025,-0.043,-0.115,0.023,0.035,0.077,-0.033
AKT1 (UniProt P31749),0,-0.503,0.068,0.158,-0.119,-0.08,0.133,0.257,0.107,0.222,-0.163,-0.25,-0.043,0.111,0.317,-0.062,0.038,-0.24,-0.003,-0.025
BRIP1 (UniProt Q9BX63),-0.067,0.008,-0.004,-0.008,-0.16,-0.122,-0.068,0.044,0.041,-0.084,-0.034,-0.016,-0.067,-0.089,0.001,0.083,-0.068,-0.088,-0.003,0.018
ATP5ME (UniProt P56385),0.004,0.038,-0.048,0.075,-0.002,0.002,-0.054,-0.013,0.018,0.069,0.026,0.009,0.04,-0.009,-0.006,0.029,-0.022,-0.069,-0.07,0.023
ATRN (UniProt O75882),0.029,-0.094,-0.019,0.063,-0.1,0.004,-0.01,-0.096,0.095,0.121,0.05,-0.047,-0.024,0.012,-0.017,-0.065,0.022,0.12,-0.05,0.045
ATG9A (UniProt Q7Z3C6),-0.019,-0.326 (active),0.027,-0.007,0.002,-0.06,0.018,0.008,0.058,-0.118,0.016,-0.084,-0.086,0.067,-0.029,-0.09,-0.008,-0.052,0.055,-0.013
ARMC8 (UniProt Q8IUR7),-0.055,-0.14,0.053,-0.008,-0.005,0.003,-0.007,-0.029,0.053,0.043,-0.05,-0.07,-0.049,0.009,0.016,-0.005,0.017,0.228,0.026,-0.031
ARGLU1 (UniProt Q9NWB6),0.094,-0.004,0.033,-0.106,0.024,0.138,0.003,0.012,0.068,0,0.016,0.091,0.014,0.003,-0.365,-0.04,-0.026,-0.028,-0.006,0.077
ARFGAP2 (UniProt Q8N6H7),-0.052,-0.257 (active),0.067,0.009,-0.037,0.023,0.017,0.038,-0.015,-0.068,0.037,-0.051,-0.083,0.03,0.025,-0.023,0.017,0.017,0.05,-0.02
ATP6AP1 (UniProt Q15904),-0.05,-0.02,0.033,0.09,0.011,0.037,-0.074,0,0.098,0.016,-0.021,-0.097,0.055,0.043,-0.011,0.066,-0.057,-0.006,0.053,-0.031
ATP1A4 (UniProt Q13733),0.125,0.07,-0.025,0.081,-0.004,-0.056,-0.05,0.006,-0.057,0.26 (active),0.066,-0.088,0.015,-0.017,0.151,0.033,-0.076,-0.108,0.021,0.118
BRD8 (UniProt Q9H0E9),0.038,-0.044,-0.013,0.039,0.035,0.043,-0.044,0.003,0.025,-0.063,0.004,-0.001,0.004,-0.097,-0.017,-0.047,-0.012,-0.08,-0.027,-0.009
ATP1A1 (UniProt P05023),0.058,0.059,-0.029,-0.025,0.021,-0.026,-0.009,-0.004,-0.053,0.26 (active),0.046,0.039,-0.034,-0.026,-0.026,-0.024,-0.009,0.011,-0.001,0.014
ACSF3 (UniProt Q4G176),-0.014,-0.093,0.039,0.152,0.034,-0.17,0.008,0.125,0.016,-0.116,0.079,0.002,0.026,-0.067,0.099,-0.058,-0.051,-0.016,0.146,-0.019

# — the supplement of paper PMC10849652
